9 molecules from ChEMBL document CHEMBL1157539, “Thousands of chemical starting points for antimalarial lead identification” (Nature, 2010) can be followed below.

Molecules are shown by their SMILES.

Common to all, as to assay type: functional
For experiment [1], the system named is Plasmodium falciparum. The experiment is described as follows: GSK_TCMDC: Inhibition of Plasmodium falciparum 3D7 in whole red blood cells, using parasite LDH activity as an index of growth. Test compounds present at 2uM.
Experiment [2] concerns Plasmodium falciparum. As to the kind of experiment: GSK_TCMDC: Inhibition of Plasmodium falciparum Dd2 in whole red blood cells, using parasite LDH activity as an index of growth. Test compounds present at 2uM.
A further experiment relates to HepG2. The experiment is described as follows: GSK_TCMDC: Percent inhibition of human HepG2 cell line. Test compounds present at 10uM.

Turning to `Cc1cnc(CN(Cc2ccc(-c3ccc(CNCCc4ccc(S(C)(=O)=O)cc4)cn3)cc2)C(=O)c2nn(-c3ccccc3)nc2C)cn1.O=C(O)C(F)(F)F`, the Inhibition in the experiment on Plasmodium falciparum [1] stood at 84%; in the experiment with Plasmodium falciparum [2] it was 21%; with HepG2 it was 11%.

For `NC(=O)C1CCN(Cc2cccc(-c3cccc(-c4nc5cc(F)ccc5[nH]4)c3)c2)CC1.O=C(O)C(F)(F)F`, the Inhibition turned out to be 100% with Plasmodium falciparum [1], 7% with Plasmodium falciparum [2] and 15% in the experiment on HepG2.

For `Cc1ccc(C2CCN(CCCCNC(=O)c3ccc(NC(=O)c4ccc(Cl)cc4)cc3)CC2)c(OCC(F)(F)F)c1`, the Inhibition with Plasmodium falciparum [1] was 99%; in the experiment with Plasmodium falciparum [2], 84%; in the experiment on HepG2 it was 32%.

As for `CS(=O)(=O)O.CSc1ccc2ccccc2c1CCNCCCCNCCc1c(SC)ccc2ccccc12`, the figures for the Inhibition with Plasmodium falciparum [1], in the experiment on Plasmodium falciparum [2] and in the experiment on HepG2 were 100%, 60% and 99%, respectively.

As to `CN(C)CCCOc1ccccc1CN1CC[C@H](NC(=O)c2ccc(Cl)c(Cl)c2)C1.O=C(O)C(F)(F)F`, the Inhibition is 94% with Plasmodium falciparum [1], 54% in the experiment with Plasmodium falciparum [2] and 42% in the experiment with HepG2.

For the molecule `COc1ccc(NS(=O)(=O)c2ccc(C(=O)Nc3ccc(C(F)(F)F)cc3)cc2)cc1N1CCN(CC2CC2)CC1.O=C(O)C(F)(F)F`, the Inhibition was 92% in the experiment on Plasmodium falciparum [1], 0% with Plasmodium falciparum [2] and 15% with HepG2.

For the molecule `CN1CCc2ccc(NC(=O)Nc3cccc(C(=O)c4ccccc4)c3)cc2C1`, the figures for the Inhibition with Plasmodium falciparum [1], in the experiment with Plasmodium falciparum [2] and in the experiment with HepG2 were 83%, 16% and 11%, respectively.

Consider `CC(C)Oc1cc(-c2ccc(S(C)(=O)=O)cc2)nc(N(Cc2cccc(F)c2F)Cc2cccc(F)c2F)n1`, for which the Inhibition with Plasmodium falciparum [1] is given as 100%; in the experiment with Plasmodium falciparum [2], 99%; in the experiment on HepG2, 10%.

Regarding `O=C(O)C(F)(F)F.c1cc(CN2CCN(CCN3CCOCC3)CC2)cc(-c2csc(-c3nc4ccccc4[nH]3)c2)c1`, the Inhibition in the experiment on Plasmodium falciparum [1] is given as 100%; in the experiment on Plasmodium falciparum [2], 99%; in the experiment with HepG2 it was 27%.

Broadly, the Inhibition is the relative decrease from the control value, in per cent.
